About 2,000 (36%) of roughly 5,500 compounds were called active. Roughly 18% stayed inconclusive and do not appear here. Cut-off read from the data, not from the text of the source: active = normalized growth mostly below about 0.91 (no sharp cut-off); inconclusive = no clear call, values can overlap the other calls; inactive = mostly above about 0.92. The list shows a part of the results.
Assay: chemical genetic growth profiling, strain panel (AID 1159580);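 note: tested at 20 µM; growth read once vehicle control cultures reached saturation at 30 °C; 1 = growth at the plate median or of vehicle wells; lower values mean less growth of the strain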
Conditions: growth OD

Measured: normalized growth

O=c1c(O)cccc2c(C3Oc4cc(O)cc(O)c4CC3O)cc(O)c(O)c12 (configuration not stated)
active: S. cerevisiae deletion strains, locus YBR229C, strain ROT2, active compounds read low 0.409 | S. cerevisiae deletion strains, locus YCL029C, strain bik1, active compounds read low 0.239 | S. cerevisiae deletion strains, locus YDL035C, strain GPR1, active compounds read low 0.301 | S. cerevisiae deletion strains, locus YDL074C, strain BRE1, active compounds read low 0.322 | S. cerevisiae deletion strains, locus YDL101C, strain DUN1, active compounds read low 0.219 | S. cerevisiae deletion strains, locus YDL134C, strain PPH21, active compounds read low 0.314 | S. cerevisiae deletion strains, locus YDL185W, strain tfp1, active compounds read low 0.195 | S. cerevisiae deletion strains, locus YDL192W, strain arf1, active compounds read low 0.522 | S. cerevisiae deletion strains, locus YDR101C, strain arx1, active compounds read low 0.295 | S. cerevisiae deletion strains, locus YDR162C, strain NBP2, active compounds read low 0.137 | S. cerevisiae deletion strains, locus YDR318W, strain mcm21, active compounds read low 0.696 | S. cerevisiae deletion strains, locus YDR388W, active compounds read low 0.691 | S. cerevisiae deletion strains, locus YDR502C, strain sam2, active compounds read low 0.287 | S. cerevisiae deletion strains, locus YER155C, strain BEM2, active compounds read low 0.489 | S. cerevisiae deletion strains, locus YER167W, strain BCK2, active compounds read low 0.682 | S. cerevisiae deletion strains, locus YGL078C, strain dbp3, active compounds read low 0.139 | S. cerevisiae deletion strains, locus YGL086W, strain mad1, active compounds read low 0.494 | S. cerevisiae deletion strains, locus YGL248W, strain PDE1, active compounds read low 0.523 | S. cerevisiae deletion strains, locus YGR078C, strain PAC10, active compounds read low 0.686 | S. cerevisiae deletion strains, locus YGR135W, strain pre9, active compounds read low 0.504 | S. cerevisiae deletion strains, locus YGR252W, strain gcn5, active compounds read low 0.54 | S. cerevisiae deletion strains, locus YHR030C, strain SLT2, active compounds read low 0.484 | S. cerevisiae deletion strains, locus YHR079C, strain IRE1 (second series), active compounds read low 0.116 | S. cerevisiae deletion strains, locus YHR094C, strain hxt1, active compounds read low 0.835 | S. cerevisiae deletion strains, locus YHR129C, strain ARP1, active compounds read low 0.43 | S. cerevisiae deletion strains, locus YHR200W, strain rpn10, active compounds read low 0.623 | S. cerevisiae deletion strains, locus YIL066C, strain RNR3, active compounds read low 0.259 | S. cerevisiae deletion strains, locus YIL073C, strain SPO22, active compounds read low 0.243 | S. cerevisiae deletion strains, locus YIL125W, strain kgd1, active compounds read low 0.272 | S. cerevisiae deletion strains, locus YIR030C, strain dcg1, active compounds read low 0.716 | S. cerevisiae deletion strains, locus YJL095W, strain BCK1, active compounds read low 0.0943 | S. cerevisiae deletion strains, locus YJL134W, strain LCB3, active compounds read low 0.58 | S. cerevisiae deletion strains, locus YJL168C, strain set2, active compounds read low 0.913 | S. cerevisiae deletion strains, locus YJL187C, strain SWE1 (second series), active compounds read low 0.118 | S. cerevisiae deletion strains, locus YKL009W, strain mrt4, active compounds read low 0.0997 | S. cerevisiae deletion strains, locus YKL068W, active compounds read low 0.889 | S. cerevisiae deletion strains, locus YKL085W, strain MDH1 (second series), active compounds read low 0.303 | S. cerevisiae deletion strains, locus YKL085W, strain MDH1, active compounds read low 0.303 | S. cerevisiae deletion strains, locus YKR001C, strain vps1, active compounds read low 0.523 | S. cerevisiae deletion strains, locus YLR039C, strain RIC1, active compounds read low 0.251 | S. cerevisiae deletion strains, locus YLR058C, strain SHM2, active compounds read low 0.143 | S. cerevisiae deletion strains, locus YLR102C, strain apc9, active compounds read low 0.92 | S. cerevisiae deletion strains, locus YLR262C, strain YPT6, active compounds read low 0.497 | S. cerevisiae deletion strains, locus YLR268W, strain sec22, active compounds read low 0.201 | S. cerevisiae deletion strains, locus YLR330W, strain CHS5, active compounds read low 0.565 | S. cerevisiae deletion strains, locus YLR342W, strain FKS1 (second series), active compounds read low 0.321 | S. cerevisiae deletion strains, locus YLR371W, strain rom2, active compounds read low 0.626 | S. cerevisiae deletion strains, locus YLR418C, strain cdc73, active compounds read low 0.306 | S. cerevisiae deletion strains, locus YML016C, strain PPZ1, active compounds read low 0.225 | S. cerevisiae deletion strains, locus YML032C, strain rad52, active compounds read low 0.391 | S. cerevisiae deletion strains, locus YML124C, strain tub3, active compounds read low 0.56 | S. cerevisiae deletion strains, locus YMR078C, strain ctf18, active compounds read low 0.885 | S. cerevisiae deletion strains, locus YMR223W, strain ubp8, active compounds read low 0.564 | S. cerevisiae deletion strains, locus YMR263W, strain SAP30, active compounds read low 0.233 | S. cerevisiae deletion strains, locus YMR307W, strain GAS1, active compounds read low 0.462 | S. cerevisiae deletion strains, locus YNL067W, strain RPL9B, active compounds read low 0.386 | S. cerevisiae deletion strains, locus YNL128W, strain TEP1, active compounds read low 0.136 | S. cerevisiae deletion strains, locus YNL153C, strain GIM3, active compounds read low 0.266 | S. cerevisiae deletion strains, locus YNL233W, strain BNI4, active compounds read low 0.453 | S. cerevisiae deletion strains, locus YNL250W, strain rad50, active compounds read low 0.098 | S. cerevisiae deletion strains, locus YNL271C, strain bni1, active compounds read low 0.53 | S. cerevisiae deletion strains, locus YNL298W, strain CLA4, active compounds read low 0.824 | S. cerevisiae deletion strains, locus YNL307C, strain MCK1, active compounds read low 0.832 | S. cerevisiae deletion strains, locus YNR052C, strain pop2, active compounds read low 0.127 | S. cerevisiae deletion strains, locus YOL147C, strain pex11, active compounds read low 0.287 | S. cerevisiae deletion strains, locus YOR061W, strain CKA2, active compounds read low 0.468 | S. cerevisiae deletion strains, locus YOR069W, strain VPS5, active compounds read low 0.29 | S. cerevisiae deletion strains, locus YOR136W, strain idh2, active compounds read low 0.67 | S. cerevisiae deletion strains, locus YOR144C, strain elg1, active compounds read low 0.198 | S. cerevisiae deletion strains, locus YOR184W, strain ser1, active compounds read low 0.357 | S. cerevisiae deletion strains, locus YOR316C, strain cot1, active compounds read low 0.922 | S. cerevisiae deletion strains, locus YPL055C, strain LGE1, active compounds read low 0.271 | S. cerevisiae deletion strains, locus YPL241C, strain CIN2, active compounds read low 0.617 | S. cerevisiae deletion strains, locus YPR141C, strain kar3, active compounds read low 0.17 | S. cerevisiae deletion strains, locus YPR163C, strain tif3, active compounds read low 0.703 | S. cerevisiae deletion strains, locus YPR167C, strain met16, active compounds read low 0.707 | S. cerevisiae deletion strains, strain wtn01, active compounds read low 0.44 | S. cerevisiae strains, strain wild type, active compounds read low 0.134
inactive: S. cerevisiae deletion strains, locus YBR021W, strain FUR4, active compounds read low 0.966 | S. cerevisiae deletion strains, locus YER110C, active compounds read low 0.963 | S. cerevisiae deletion strains, locus YOL012C, strain htz1 0.2 | S. cerevisiae deletion strains, locus YPR119W, strain clb2, active compounds read low 0.946

Source: PubChem BioAssay AID1159580 (chemical genetic matrix, 2015)
